# Records with an inconclusive call do not appear. For part of these data: Entries with a potency or affinity are not part of this list. The source made the active and inactive calls. Unless noted, no stated cut-off is given here; in the data, active means parasite load remaining mostly below about 12% (no sharp cut-off); inactive means mostly above about 10%.
# Experiments:
# [1] = liver-stage malaria parasite growth inhibition, primary screen, cell-based, HepG2, luciferase luminescence, HepG2 viability (AID 624349);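 further: 100% = mean of DMSO negative control wells on the same plate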; conditions: P. berghei liver stage in HepG2, luciferase luminescence, concentration not given here; parasite load remaining: stronger effect = lower value; viability: measured here: HepG2 viability without parasites
# [2] = sensitizers of A549 cells to miR-34 induction, primary screen, imaging, A549 dox-inducible miR-34, nuclei and caspase counts (AID 1347080;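 active means compounds whose cell count with miR-34 switched on is under 0.7 times the count with it off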); conditions: A549 miR-34 inducible, Hoechst nuclei count, 48 h
# [3] = hESC survival regulators, cell-based (AID 493140; call rule not given here;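 further: cells exposed to compounds for four days before counting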); conditions: human embryonic stem cell survival screen; stronger effect = higher value
# [4] = target: ATP-dependent translocase ABCB1 (Homo sapiens) (UniProt P08183); assay: MDR1 (ABCB1) efflux transporter inhibition, cell-based (AID 377; in the data active means fluorescence slope change above about 50%); conditions: MDR1-expressing cells, fluorescent substrate accumulation slope; stronger effect = higher value; concentration not given here
# Chain of ATP-dependent translocase ABCB1 (Homo sapiens) (P08183 whole entry, looked up): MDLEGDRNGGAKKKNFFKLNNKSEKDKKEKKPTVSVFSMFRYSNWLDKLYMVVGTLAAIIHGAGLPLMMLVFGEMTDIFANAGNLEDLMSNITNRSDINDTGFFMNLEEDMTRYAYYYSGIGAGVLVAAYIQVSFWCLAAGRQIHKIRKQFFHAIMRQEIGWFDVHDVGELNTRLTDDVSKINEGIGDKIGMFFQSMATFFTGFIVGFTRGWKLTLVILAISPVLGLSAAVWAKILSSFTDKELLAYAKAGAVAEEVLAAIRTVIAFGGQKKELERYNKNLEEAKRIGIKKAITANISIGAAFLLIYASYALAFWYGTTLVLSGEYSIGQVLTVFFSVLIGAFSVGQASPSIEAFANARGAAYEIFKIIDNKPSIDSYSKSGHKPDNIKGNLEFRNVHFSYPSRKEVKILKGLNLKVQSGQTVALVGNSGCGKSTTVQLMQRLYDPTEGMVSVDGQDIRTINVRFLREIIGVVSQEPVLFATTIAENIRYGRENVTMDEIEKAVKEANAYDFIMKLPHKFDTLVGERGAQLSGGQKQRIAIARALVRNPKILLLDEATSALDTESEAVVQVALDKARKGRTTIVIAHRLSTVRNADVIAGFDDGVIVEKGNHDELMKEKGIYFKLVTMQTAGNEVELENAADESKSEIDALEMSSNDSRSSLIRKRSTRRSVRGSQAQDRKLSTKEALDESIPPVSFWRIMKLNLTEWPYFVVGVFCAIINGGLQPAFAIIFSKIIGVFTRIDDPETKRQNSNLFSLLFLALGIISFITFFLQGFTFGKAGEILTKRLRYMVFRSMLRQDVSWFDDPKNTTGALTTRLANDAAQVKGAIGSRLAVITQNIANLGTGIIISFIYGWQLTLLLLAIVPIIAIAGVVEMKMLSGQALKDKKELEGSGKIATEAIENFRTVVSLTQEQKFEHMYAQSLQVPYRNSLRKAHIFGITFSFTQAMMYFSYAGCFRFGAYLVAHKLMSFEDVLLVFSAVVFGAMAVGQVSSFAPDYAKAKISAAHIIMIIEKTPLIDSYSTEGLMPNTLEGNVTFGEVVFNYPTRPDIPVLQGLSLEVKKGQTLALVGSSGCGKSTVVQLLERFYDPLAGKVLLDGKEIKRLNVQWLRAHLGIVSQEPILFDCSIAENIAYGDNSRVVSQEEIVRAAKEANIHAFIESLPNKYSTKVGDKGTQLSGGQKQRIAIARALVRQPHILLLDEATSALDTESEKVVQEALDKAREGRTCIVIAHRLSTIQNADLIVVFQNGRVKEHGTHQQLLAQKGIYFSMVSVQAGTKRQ
# [5] = polyglutamine-triggered caspase-3 activation inhibitors, cell-based (AID 1583); conditions: polyglutamine-induced caspase-3 activation, cell assay; stronger effect = higher value;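 tested at 10 µM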
# [6] = suppressors of polyQ aggregation in yeast, 75Q-TubU reporter (AID 1593); conditions: Yeast 75Q polyglutamine aggregation reporter
# [7] = rescue of polyQ-huntingtin neuronal dysfunction in worms, whole organism, C. elegans mechanosensory neurons, N-terminal huntingtin (AID 1599); conditions: touch response, stronger effect = higher value
# [8] = inhibitors of mitochondrial cytochrome c release, biochemical, purified mitochondria (AID 1603); conditions: stronger effect = lower value;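 further: mouse liver mitochondria challenged with calcium chloride; signal normalized to the plate average as 100%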
# [9] = inhibitors of polyQ protein aggregation (AID 1604); conditions: polyglutamine-induced protein aggregation inhibition assay; stronger effect = higher value; tested at 2.5 µM
# [10] = enhancers of glutamate uptake in motor neurons, MN-1 cell line (AID 1612); conditions: MN-1 motor neuron cells, stronger effect = higher value;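 further: tested at 1 µM final; 0% = mean of DMSO vehicle wells on each plate; positive means more glutamate uptake than control and negative means less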
# [11] = reducers of polyQ inclusions in PC12 cells, cell-based, NGF-treated PC12, GFPQ80 (AID 1614); conditions: PC12 NGF-treated GFP-polyQ80 inclusion reduction;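 further: lower means fewer inclusions and 0 means no inclusions at all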
# [12] = suppressors of polyglutamine aggregation in yeast, 75Q-TubH (AID 1616); conditions: S. cerevisiae 75Q-TubH polyglutamine aggregation suppression; stronger effect = higher value
# [13] = circadian clock period modulators, cell-based, LOPAC library, luminescence reporter (AID 2774; call rule not given here;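 further: values are relative to mean of DMSO wells on each plate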); conditions: circadian reporter cells, at 7 µM, actives lie on both sides
# [14] = tested on: Hepatitis C virus NS3 helicase; assay: HCV NS3 helicase inhibitors, primary screen, biochemical, fluorescence polarization, LOPAC1280 library (AID 687035; in the data active means inhibition above about 37%); conditions: Purified HCV NS3 helicase, Cy5-dT15 ssDNA binding fluorescence polarization; stronger effect = higher value; concentration not given here
# [15] = Cy5 fluorescence quenching or enhancement artefacts, artefact control for HCV NS3 helicase inhibitor project, biochemical, LOPAC1280 (AID 687037; call rule not given here); conditions: Cy5-DNA-NS3h complex fluorescence interference counterscreen
# [16] = target: NAD(+) hydrolase SARM1 (Homo sapiens) (UniProt Q6SZW1); assay: SARM1 TIR NADase inhibitors, cell lysate, NAD-Glo luminescence (AID 1508614;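 active means compound whose remaining NAD level is above about 45 nM, limit read from the data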); conditions: SAM-TIR HEK293T lysate NADase, at 1 µM, stronger effect = higher value
# Chain of NAD(+) hydrolase SARM1 (Homo sapiens) (Q6SZW1 whole entry, looked up, the tested form may be a part): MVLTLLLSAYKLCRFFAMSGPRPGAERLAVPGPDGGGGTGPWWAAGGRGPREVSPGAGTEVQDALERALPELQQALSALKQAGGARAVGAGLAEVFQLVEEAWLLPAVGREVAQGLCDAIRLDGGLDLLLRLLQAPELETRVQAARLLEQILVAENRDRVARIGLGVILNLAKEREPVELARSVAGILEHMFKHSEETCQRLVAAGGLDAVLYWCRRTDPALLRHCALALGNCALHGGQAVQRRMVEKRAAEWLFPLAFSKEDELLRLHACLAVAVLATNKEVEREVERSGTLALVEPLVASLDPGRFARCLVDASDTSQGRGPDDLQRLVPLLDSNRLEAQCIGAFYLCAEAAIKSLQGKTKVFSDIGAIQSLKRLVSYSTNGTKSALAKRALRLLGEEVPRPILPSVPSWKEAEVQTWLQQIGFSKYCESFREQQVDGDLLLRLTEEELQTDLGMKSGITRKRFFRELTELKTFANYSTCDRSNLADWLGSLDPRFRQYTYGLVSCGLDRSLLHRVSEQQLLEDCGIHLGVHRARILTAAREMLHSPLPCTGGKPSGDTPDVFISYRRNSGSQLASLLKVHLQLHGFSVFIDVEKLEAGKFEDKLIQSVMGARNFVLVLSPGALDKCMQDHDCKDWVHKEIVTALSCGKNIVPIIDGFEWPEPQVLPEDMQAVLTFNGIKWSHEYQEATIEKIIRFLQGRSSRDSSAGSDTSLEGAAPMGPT
# [17] = target: Mitogen-activated protein kinase 7 (Homo sapiens) (UniProt Q13164); assay: ERK5 transactivation activators in reporter cells, primary screen, cell-based, HTS (AID 1508626;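 active means luciferase signal above three times the same-plate solvent-only control wells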;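 further: luciferase driven by Gal4-ERK5 fusion binding five Gal4 sites before minimal TATA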); conditions: HeLa Gal4-ERK5 transactivation, 18 h, at 5 µM, stronger effect = higher value
# Chain of Mitogen-activated protein kinase 7 (Homo sapiens) (Q13164 whole entry, looked up, the tested form may be a part): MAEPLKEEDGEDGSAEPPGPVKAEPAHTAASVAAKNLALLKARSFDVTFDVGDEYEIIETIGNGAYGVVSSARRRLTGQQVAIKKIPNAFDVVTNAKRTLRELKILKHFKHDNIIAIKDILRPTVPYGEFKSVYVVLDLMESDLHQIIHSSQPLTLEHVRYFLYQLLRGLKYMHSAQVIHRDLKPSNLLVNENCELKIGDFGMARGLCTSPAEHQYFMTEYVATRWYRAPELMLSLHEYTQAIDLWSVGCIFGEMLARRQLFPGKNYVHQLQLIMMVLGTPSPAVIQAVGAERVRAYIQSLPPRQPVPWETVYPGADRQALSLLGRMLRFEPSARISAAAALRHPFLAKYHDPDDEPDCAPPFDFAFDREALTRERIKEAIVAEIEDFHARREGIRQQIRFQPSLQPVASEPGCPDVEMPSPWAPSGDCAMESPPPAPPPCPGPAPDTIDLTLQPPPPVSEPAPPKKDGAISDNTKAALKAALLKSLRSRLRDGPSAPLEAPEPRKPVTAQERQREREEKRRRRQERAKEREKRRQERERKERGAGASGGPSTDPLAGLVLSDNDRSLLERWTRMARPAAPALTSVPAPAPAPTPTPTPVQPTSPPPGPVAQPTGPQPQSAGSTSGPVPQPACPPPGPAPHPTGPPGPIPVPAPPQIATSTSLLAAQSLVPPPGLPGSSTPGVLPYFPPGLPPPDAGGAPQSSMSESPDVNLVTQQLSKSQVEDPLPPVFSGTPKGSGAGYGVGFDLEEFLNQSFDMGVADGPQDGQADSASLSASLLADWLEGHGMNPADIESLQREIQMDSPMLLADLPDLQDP
# [18] = measured here: relative caspase fold change +Dox/-Dox
# [19] = measured here: total cells with miR-34 induction, stronger effect = lower value
# [20] = measured here: total cells without miR-34 induction
# [21] = stronger effect = lower value, cell number ratio, induced over uninduced
compound,measurement,setting,value
COc1cc(C(=O)OC2C[C@H]3CC[C@@H](C2)N3C)ccc1O (some centres undefined),parasite load remaining,[1],90.6% (inactive)
same,viability,[1],98.9%
same,fold change,[2]; stronger effect = lower value,0.903 (inactive)
same,fold change,[2]; [18],1.48
same,cell count,[2]; [19],8240
same,cell count,[2]; [20],9120
C[C@H]1O[C@@H](OC2CC[C@]3(C=O)[C@H]4CC[C@]5(C)[C@@H](C6=CC(=O)OC6)CC[C@]5(O)[C@@H]4CC[C@]3(O)C2)C[C@H](O)[C@@H]1O (some centres undefined),parasite load remaining,[1],0.83% (inactive)
same,viability,[1],69.5%
same,fold change,[2]; [21],0.718 (inactive)
same,fold change,[2]; [18],1.73
same,cell count,[2]; [19],1040
same,cell count,[2]; [20],1440
C[C@@H]1O[C@@H](O[C@@H]2C=C3CCC4C(CC[C@]5(C)[C@@H](c6ccc(=O)oc6)CC[C@]45O)[C@@]3(C)CC2)[C@H](O)[C@H](O)[C@H]1O (some centres undefined),parasite load remaining,[1],0.58% (inactive)
same,viability,[1],13.4%
same,fold change,[2]; [21],1.51 (inactive)
same,fold change,[2]; [18],0.74
same,cell count,[2]; [19],696
same,cell count,[2]; [20],460
C=C[C@]12CN(C)[C@@H]3[C@H]4COC(CC41)[C@]1(C(=O)Nc4ccccc41)[C@@H]32,parasite load remaining,[1],100% (inactive)
same,viability,[1],94.8%
same,fold change,[2]; [21],0.845 (inactive)
same,fold change,[2]; [18],1.55
same,cell count,[2]; [19],8470
same,cell count,[2]; [20],10000
C[C@]12CC3SC3C[C@@H]1CC[C@@H]1[C@@H]2CC[C@]2(C)[C@@H](O)CC[C@@H]12 (some centres undefined),survival,[3],17.5 (inactive)
same,parasite load remaining,[1],87.8% (inactive)
same,viability,[1],72.9%
same,fold change,[2]; stronger effect = lower value,0.913 (inactive)
same,fold change,[2]; [18],0.52
same,cell count,[2]; [19],9130
same,cell count,[2]; [20],10000
CO[C@H]1C=C2CCN(C)[C@H]2C2c3cc4c(cc3C(=O)O[C@@H]21)OCO4 (some centres undefined),parasite load remaining,[1],64.2% (inactive)
same,viability,[1],100%
same,fold change,[2]; [21],0.936 (inactive)
same,fold change,[2]; [18],0.836
same,cell count,[2]; [19],9140
same,cell count,[2]; [20],9770
CC[C@H](C)[C@H]1O[C@]2(C=C[C@@H]1C)C[C@@H]1C[C@@H](C/C=C(\C)C(O[C@H]3C[C@H](OC)C(O[C@H]4C[C@H](OC)[C@@H](O)[C@H](C)O4)[C@H](C)O3)[C@@H](C)/C=C/C=C3\CO[C@@H]4[C@H](O)C(C)=C[C@@H](C(=O)O1)[C@]34O)O2 (some centres undefined),fluorescence slope change,[4],61.5% (active)
C=CCC1(CC(C)C)C(=O)NC(=O)NC1=O,inhibition,[5],-3.41%
same,score,[6],0.97
same,rescue above control,[7],1.21
same,cytochrome c release ratio,[8],0.94
same,inhibition of aggregation,[9],7.48%
same,glutamate uptake change,[10],5.4%
same,inclusion score,[11],2
same,aggregation suppression score,[12],1.15
C#CCN(C)[C@@H](C)Cc1ccccc1,period change,[13],0.185 h (inactive)
CN1CCN(C(=O)OC2c3nccnc3C(=O)N2c2ccc(Cl)cn2)CC1 (centres undefined),period change,[13],-0.19 h (inactive)
COC(=O)[C@]1(O)C[C@@H]2O[C@@]1(C)n1c3ccccc3c3c4c(c5c6ccccc6n2c5c31)C(=O)NC4,parasite load remaining,[1],43.2% (inactive)
same,viability,[1],53.6%
C[C@H]1C2Cc3ccc(O)cc3[C@@]1(C)CCN2CC1CC1,inhibition,[14],0% (inactive)
same,fluorescence ratio (interference),[15],1 (inactive)
C=CC[C@]1(O)CC[C@H]2[C@@H]3CCC4=CC(=O)CCC4=C3C=C[C@@]21C,remaining NAD,[16],10 nM (inactive)
same,luciferase signal,[17],60 AU (inactive)
CC(=O)O[C@H]1C[C@H](O[C@H]2[C@@H](O)C[C@H](O[C@H]3[C@@H](O)C[C@H](O[C@H]4CC[C@@]5(C)[C@H](CC[C@@H]6[C@@H]5C[C@@H](O)[C@]5(C)[C@@H](C7=CC(=O)OC7)CC[C@]65O)C4)O[C@@H]3C)O[C@@H]2C)O[C@H](C)[C@H]1O[C@@H]1O[C@H](CO)[C@@H](O)[C@H](O)[C@H]1O,remaining NAD,[16],10 nM (inactive)
same,luciferase signal,[17],44 AU (inactive)
C[N+]1([O-])[C@@H]2CC[C@H]1CC(OC(=O)C(CO)c1ccccc1)C2 (some centres undefined),fluorescence slope change,[4],74.3% (active)
same,survival,[3],35.2 (inactive)
same,parasite load remaining,[1],113% (inactive)
same,viability,[1],87.7%
CC(N)C(O)c1ccccc1 (centres undefined),fluorescence slope change,[4],4.9% (inactive)
same,inhibition,[5],-49.8%
same,score,[6],1.3
same,rescue above control,[7],-2.3
same,cytochrome c release ratio,[8],0.86
same,inhibition of aggregation,[9],86.1%
same,glutamate uptake change,[10],4.9%
same,inclusion score,[11],2
same,aggregation suppression score,[12],1.78
CN1C(=O)CN=C(c2ccccc2F)c2cc([N+](=O)[O-])ccc21,inhibition,[5],9.27%
same,score,[6],0.97
same,rescue above control,[7],-7.57
same,cytochrome c release ratio,[8],0.83
same,inhibition of aggregation,[9],22.4%
same,glutamate uptake change,[10],-1.18%
same,inclusion score,[11],2
same,aggregation suppression score,[12],0.965
ClC1=C(Cl)C2(Cl)C3C4CC(C5OC45)C3C1(Cl)C2(Cl)Cl (centres undefined),inhibition,[5],8.56%
same,score,[6],0
same,rescue above control,[7],3.84
same,cytochrome c release ratio,[8],1.81
same,inhibition of aggregation,[9],72.4%
same,glutamate uptake change,[10],-23.9%
same,aggregation suppression score,[12],0.719
